# Counter-ions that a name gives are not always drawn.
# What was measured:
# Test in all cases: Euclidean distance of Cell Painting phenotypic profile (signed KS, 77 features) to DMSO centroid (dimensionless distance); 5 or 10 uM (library dependent); higher = stronger phenotypic change vs DMSO (phenoactivity)
# Settings in all cases: 48 h
# 786-O = tested on: 786-O
# Outline: (§1)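 Library compounds were applied at 10 or 5 uM, depending on the library, with 0.1% DMSO final, for 48 h to five cancer lines and a healthy fibroblast line. After staining, cells were imaged confocally at 20X across 9 fields per well, and Harmony extracted 77 features, each scored as a signed Kolmogorov-Smirnov statistic against vehicle wells on the same plate. Phenoactivity is the Euclidean distance between each profile and the median vehicle profile, with profiles first plate-position corrected, correlation-weighted and averaged over replicates at the top dose.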
# A549 = tested on: A549
# Outline: as §1
# DU145 = tested on: DU145
# Outline: as §1
# FB = tested on: FB
# Outline: as §1
# HEPG2 = tested on: HEPG2
# Outline: as §1
# OVCAR4 = tested on: OVCAR4
# Outline: as §1
SMILES,Euclidean distance (786-O),Euclidean distance (A549),Euclidean distance (DU145),Euclidean distance (FB),Euclidean distance (HEPG2),Euclidean distance (OVCAR4)
CC[C@H](C)[C@@H]1NC(=O)[C@H](Cc2ccc(O)cc2)NC(=O)[C@@H](N)CSSC[C@@H](C(=O)N2CCC[C@H]2C(=O)N[C@@H](CC(C)C)C(=O)NCC(N)=O)NC(=O)[C@H](CC(N)=O)NC(=O)[C@H](CCC(N)=O)NC1=O [Oxytocin (Syntocinon)],1.83,1.77,0.912,1.41,0.745,0.928
CC(C)NC[C@@H](C(=O)N1CCN(c2ncnc3c2[C@H](C)C[C@H]3O)CC1)c1ccc(Cl)cc1 [Ipatasertib (GDC-0068)],2.48,2.97,2.12,2.49,1.13,2.11
CCOc1ccc(Cc2cc([C@@H]3O[C@H](CO)[C@@H](O)[C@H](O)[C@H]3O)ccc2Cl)cc1 [Dapagliflozin propanediol monohydrate],1.02,0.644,1.02,0.967,0.649,0.832
C[C@]12CC[C@@H]3c4ccc(O)cc4CC[C@H]3[C@@H]1CCC2=O [Estrone],0.82,0.907,0.761,1.21,0.472,0.764
COc1c(C)c2c(c(O)c1C/C=C(\C)CCC(=O)OCCN1CCOCC1)C(=O)OC2 [Mycophenolate Mofetil],2.59,3.61,2.11,3.32,2.76,3.19
C[C@@H]1[C@H](O)[C@@H](C)/C=C/C=C/C=C/C=C/C=C/C=C/C=C/[C@H](O[C@@H]2O[C@H](C)[C@@H](O)[C@H](N)[C@@H]2O)C[C@@H]2O[C@](O)(C[C@@H](O)C[C@@H](O)[C@H](O)CC[C@@H](O)C[C@@H](O)CC(=O)O[C@H]1C)C[C@H](O)[C@H]2C(=O)O [Amphotericin B],1.91,1.67,1.91,3.03,1.43,1.93
N=C(N)NCCN1CCCCCCC1 [Guanethidine Monosulfate],1.05,1.78,0.775,1.38,0.975,1.68
Cc1cc(Nc2cc(CN3CCOCC3)c3nc(C)c(Cc4ccc(Cl)cc4F)n3n2)n[nH]1,3.25,3.37,2.63,1.71,2.95,3.19
CS(=O)(=O)CCNCc1ccc(-c2ccc3ncnc(Nc4ccc(OCc5cccc(F)c5)c(Cl)c4)c3c2)o1 [Lapatinib],4.13,3.1,2.2,2.22,3.72,3.77
O=C(c1cncc(Br)c1)N1CCC(N2CCCC2)CC1,0.781,0.805,0.843,1.31,1.28,0.898
C=CCOc1ccccc1OCC(O)CNC(C)C (stereo unspecified) [Oxprenolol HCl],0.863,0.819,1.56,1.21,0.783,0.994
C[C@H](NC(=O)C(=O)Nc1ccccc1C(C)(C)C)C(=O)N[C@@H](CC(=O)O)C(=O)COc1c(F)c(F)cc(F)c1F [Emricasan],1.44,0.567,0.769,0.936,0.32,0.99
O=C(Nc1ccc(O)cc1)c1ccccc1O [Osalmid],1.02,0.634,1.01,1.27,0.744,0.853
O=c1[nH]c(=O)n([C@H]2C[C@H](O)[C@@H](CO)O2)cc1F [Floxuridine],1.86,3,2.5,1.73,2.61,2.71
Cc1ccc(NC(=O)c2ccc(CN3CCN(C)CC3)cc2)cc1Nc1nc(-c2cccnc2)cs1 [Masitinib (AB1010)],2.6,2.76,2.65,3.16,2.4,2.08
CC/C=C(\C(=O)N[C@@H]1C(=O)N2C(C(=O)OCOC(=O)C(C)(C)C)=C(COC(N)=O)CS[C@H]12)c1csc(N)n1 [Cefcapene Pivoxil Hydrochloride],1.24,0.833,2.69,0.746,0.54,0.898
CC(=O)OCC(=O)[C@@]12N=C(C)O[C@@H]1C[C@H]1[C@@H]3CCC4=CC(=O)C=C[C@]4(C)[C@H]3[C@@H](O)C[C@@]12C [Deflazacort],1.27,1.84,2.48,2.04,1.58,1.7
CCC1(c2c[nH]cn2)Cc2ccccc2C1 [Atipamezole],0.467,0.642,0.626,0.848,0.484,0.675
N[C@@H](CSCCCO)C(=O)O [Fudosteine],1.5,1.77,0.71,1.34,0.516,1.3
CC(=O)N1CCN(CCOc2ccc(C3CCN(C4=Nn5c(nnc5C(F)(F)F)CC4)CC3)cc2)CC1,1.54,0.992,1.22,1.76,2.06,2.66
Cc1nc(Nc2ncc(C(=O)Nc3c(C)cccc3Cl)s2)cc(N2CCN(CCO)CC2)n1 [Dasatinib],3.15,3.53,4.42,3.41,2.2,3.92
COC(=O)N[C@H](C(=O)N1CCC[C@H]1c1nc(-c2ccc3c(c2)O[C@@H](c2ccccc2)n2c-3cc3cc(-c4c[nH]c([C@@H]5CCCN5C(=O)[C@@H](NC(=O)OC)C(C)C)n4)ccc32)c[nH]1)C(C)C [Elbasvir],2.17,1.94,1.26,1.97,1.04,1.58
C=CC(=O)Nc1cc(Nc2nccc(-c3cn(C)c4ccccc34)n2)c(OC)cc1N(C)CCN(C)C [Osimertinib (AZD9291)],4.93,4.24,4.29,5.35,5.16,4.21
CC(N)C12CC3CC(CC(C3)C1)C2 (stereo unspecified) [Rimantadine Hydrochloride],1.07,0.924,0.781,1.07,0.658,1.17
O=C(Nc1ncc([N+](=O)[O-])s1)c1ccccc1O [Tizoxanide],2.03,1.85,2.61,2.81,2.81,1.81
CC1=CC[C@@](O)(C(C)C)CC1 [Terpinen-4-ol],0.644,0.999,0.827,0.873,0.873,0.882
